From PubChem BioAssay
uPA generation = blocks generation of uPA at the cell surface; Potency, µM (series often up to 38.3 µM), inactives show at the highest dose activity change, negative = inhibition, actives largely listed as inhibitors; cell surface uPA generation assay, qHTS; 0.31% of 330,000 active; active = well fitted inhibition curve with a large enough effect; inconclusive = small, poorly fitted or top-dose-only effect; inactive = no such curve, though single readings can be large or run the other way; tested in mouse RAW 264.7 cells; note: potency is the fitted concentration of half-maximal effect; % is set by controls: 0 for no effect and ±100 for the full control effect; nearly all actives have a fitted effect of over 55% in size
Giardia kill = Giardia lamblia killing | Giardia lamblia trophozoite viability | activity change, % at 7.66 µM, hits read low | 0.15% of 340,000 active; in the data active = activity change below about -80%; inconclusive = between about -30% and that limit;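 note: parasites exposed to compound for two days anaerobically before the ATP read; % is set by controls: 0 for no effect and ±100 for the full control effect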
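Trophozoites 100 cells/well + cpd; 48 hrs, 37 deg C, anaerobic. ATPLite 1-Step added, 15-30 min RT, luminescence read (ATP-based viability).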
B2AR arrestin = agonists driving beta-arrestin recruitment to human beta2-adrenergic receptor | 0.02% of 330,000 active | beta-arrestin recruitment to beta2AR, cell-based reporter | AID 492947 | Potency, µM (top dose mostly 46.1 µM), inactives show at the highest dose activation, usual class: activators | P07550;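 note: potency is the fitted concentration of half-maximal effect; 0% = DMSO controls and full agonism = EC100 isoproterenol or metaproterenol; nearly all actives have a fitted effect of over 65% in size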
Target sequence (P07550 whole entry, looked up): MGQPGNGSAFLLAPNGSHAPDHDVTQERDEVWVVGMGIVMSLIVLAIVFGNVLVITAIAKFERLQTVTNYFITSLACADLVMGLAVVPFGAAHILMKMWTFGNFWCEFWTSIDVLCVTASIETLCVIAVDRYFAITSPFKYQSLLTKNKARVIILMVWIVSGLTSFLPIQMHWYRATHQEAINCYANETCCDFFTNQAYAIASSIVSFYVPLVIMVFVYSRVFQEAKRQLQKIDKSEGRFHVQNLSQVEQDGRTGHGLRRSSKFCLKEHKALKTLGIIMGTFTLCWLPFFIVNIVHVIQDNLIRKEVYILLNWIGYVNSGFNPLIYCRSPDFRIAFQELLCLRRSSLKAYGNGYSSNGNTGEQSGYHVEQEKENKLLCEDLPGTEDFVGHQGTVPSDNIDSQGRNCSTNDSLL
p53 reactivation = mutant p53 re-activation in reporter cells. Potency, µM (series often up to 92.2 µM), for inactives: at the top dose activity change, positive = activation, usual class: activators. H1299 p53-A138V BP100-luciferase reporter, luminescence, 24 h. 0.063% of 320,000 active; note: potency is the fitted concentration of half-maximal effect; % of control where 0% means no effect; nearly all actives have a fitted effect of over 45% in size
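H1299 (p53-null), stable ts p53-A138V + BP100-Luc; 1000 cells/well, Opti-MEM/10% FBS; cpd 4 pt, 1:5; 24 h, 37 deg C, 5% CO2; detection reagent 10 min RT; luminescence.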
ClpP mod = qHTS Assay for Activators of ClpP; 1.9% of 340,000 active; Potency, µM (doses to about 57.5 µM), inactives show top-dose activity change, negative = active; ATP-dependent Clp protease proteolytic subunit (Bacillus subtilis (strain 168)), P80244; purified B. subtilis ClpP, FRET peptide cleavage, 20 min; active = well fitted falling curve with a large enough effect; inconclusive = small, poorly fitted or top-dose-only effect; inactive = no such curve, though single readings can be large or run the other way; note: potency is the fitted concentration of half-maximal effect; the source files actives as falling curves though it sought activators and does not explain the sign; nearly all actives have a fitted effect of over 65% in size
Target sequence (P80244 whole entry, looked up): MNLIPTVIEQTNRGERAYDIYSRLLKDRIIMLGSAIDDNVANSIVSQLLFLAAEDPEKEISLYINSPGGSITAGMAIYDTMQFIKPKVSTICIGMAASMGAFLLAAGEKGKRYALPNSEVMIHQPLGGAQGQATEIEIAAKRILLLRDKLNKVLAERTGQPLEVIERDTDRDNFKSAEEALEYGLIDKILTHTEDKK
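FRET quenching reversal measured ClpP activation: 10 microg/mL B. subtilis ClpP at pH 8 with the FRET-FV decapeptide, read at 430 nm after 320 nm excitation. The 20-min minus 0-min signal was scaled between DMSO/no-enzyme wells and ADEP (5.8 microM final).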
Mito fusion yeast = blocks mitochondrial division or promotes mitochondrial fusion | S. cerevisiae fusion-defective mutant growth rescue, CellTiterGlo 48 h | Potency, µM (series often up to 46.1 µM), for inactives: at the top dose growth rescue (activation), actives largely listed as activators | 0.23% of 320,000 active; note: potency is the fitted concentration of half-maximal effect; % of control where 0% means no effect; nearly all actives have a fitted effect of over 45% in size
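Compounds are tested for their ability to restore growth of mitochondrial fusion-defective yeast strains at non-permissive 37C in YPEG medium over 48 hours. Viability is quantified by luciferase luminescence.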
* hit, by the source's call; ? = inconclusive; . = not tested or not shown; ! = repeats disagree. Hits are enriched below; roughly 2.1% of the tested compounds scored in any of these assays. Unless noted, calls come from the whole dose curve; as a rule, active = well fitted curve in the direction sought with a large enough effect; inconclusive = small, poorly fitted or top-dose-only effect, or another doubt; inactive = no such curve, though single readings can be large; an effect the other way counts as inactive or inconclusive.

SMILES	uPA generation	Giardia kill	B2AR arrestin	p53 reactivation	ClpP mod	Mito fusion yeast
CCN(CC)S(=O)(=O)c1ccc2[nH]cc(C(=O)NCCCN3CCCCC3)c(=O)c2c1	-6%	15	0%	12%	28µM*	-8%
Cc1cccc(C(=O)Nc2cccc(C(=O)OCc3cc(=O)n4nc(C5CC5)sc4n3)c2)c1	.	.	.	.	-3%	.
COc1ccc(NC(=O)CSc2nc(-c3ccc(OC)cc3)[nH]c2-c2ccc(F)cc2)cc1	.	.	.	.	-16%	.
Cc1c(NC(=S)N/N=C/c2ccc(N(C)C)cc2)c(=O)n(-c2ccccc2)n1C	3%	-1	-3%	2%	32µM*	-8%
CCOc1ccc(-n2c(C)nc3cc(C(=O)NC4CCCC4)ccc32)cc1	.	.	.	.	-4%	.
Nc1c(C(=O)c2ccc(Cl)cc2)oc2ccccc12	1%	20	-1%	?	-2%	25µM*
CCOC(=O)N1CCC(NC(=O)c2cnn(-c3ccc(F)cc3)c2-n2cccc2)CC1	.	.	.	.	1%	.
CCOc1ccc2[nH]c(=O)c(CN(Cc3ccco3)C(=O)c3ccc(Br)cc3)cc2c1	-7%	0	0%	7%	?	0%
O=C(NCc1ccccc1)c1cccc(COc2ccccc2Cl)c1	-1%	3	4%	?	-2%	5%
O=C(NCc1ccccc1)C(c1ccccc1)n1c(=O)c(-c2cc3ccccc3[nH]2)nc2ccccc21 (configuration not stated)	.	.	.	.	3%	.
CCc1ccc(-c2cc(C(=O)N3N=C(C(F)F)CC3(O)C(F)F)c3ccccc3n2)cc1 (configuration not stated)	.	-22	0%	?	22µM*	-23%
CC(C)(C)c1csc(NC(=O)CCc2ccccc2)n1	2%	1	0%	32µM*	1%	1%
Cc1ccc(S(=O)(=O)c2nnn3c2nc(NCc2ccc(F)cc2)c2sccc23)cc1C	.	.	.	.	28µM*	.
COc1cc2nc(Nc3cccc(F)c3)nc(N)c2cc1OC	3%	-8	-1%	8%	32µM*!	-3%
Cc1nnc2sc(SCC(=O)Nc3ccc(Br)cc3)nn2c1=O	-12%	5	-1%	-1%	25µM*	3%
COc1ccccc1CNC(=O)CN1N=C(c2ccccc2)CCC1=O	.	.	.	.	2%	.
COc1ccc(-c2nc(CS(=O)CC(=O)NCc3ccc(F)cc3)c(C)o2)cc1OC (configuration not stated)	.	.	.	.	28µM*	.
CSc1ccc(CNC(=O)c2ccccc2NC(=O)c2nsc3ccccc23)cc1	.	.	.	.	-13%	.
COc1ccc2c(c1)CC(C1(O)C(=O)Nc3ccccc31)C2=O (configuration not stated)	-1%	3	1%	3%	-1%	2%
N#Cc1ccc(-c2ccc(OCC(=O)Nc3cccnc3)cc2)cc1	4%	-19	0%	2%	16µM*	-2%
Nc1c(C(=O)Nc2ccccc2Br)sc2nc(-c3cccs3)ccc12	.	.	.	.	32µM*	.
Cc1ccc(CN2CCC(CNC(=O)Nc3c(C)cccc3C)C2)cc1 (configuration not stated)	.	.	.	.	-2%	.
CCOC(=O)C1CCN(C(=O)CC(NS(=O)(=O)c2ccc(OC)cc2)C(C)C)CC1 (configuration not stated)	3%	10	0%	6%	32µM*	-6%
COC(=O)c1ccc(-c2nc(CN3CCC(C(=O)N4CCOCC4)CC3)c(C)o2)cc1	-4%	-20	0%	2%	7.9µM*	-1%
Cc1ccc(Nc2ncnc3c2cnn3-c2ccccc2)c(C)c1	.	.	.	.	-2%	.
SMILES	uPA generation	Giardia kill	B2AR arrestin	p53 reactivation	ClpP mod	Mito fusion yeast
O=C(Nc1ccccc1N1CCCC1)c1ccc([N+](=O)[O-])o1	?	?	0%	-34%	-1%	-9%
COc1ccc(-n2nc(-c3ccc(C)cc3)c3cnc4cc(F)c(F)cc4c32)cc1	.	.	.	.	4%	.
Cc1cnc(NC(=O)c2ccc3c(c2)OCCO3)s1	?	-91*	0%	-18%	-15%	-6%
Cc1cc(C(=O)NCc2ccc(Cl)cc2)n(-c2ccccc2)n1	?	10	-1%	-6%	-4%	-1%
CCOC(=O)Nc1ccc(/C=C/c2ccnc3ccccc23)cc1	.	.	.	.	-1%	.
CCn1cc(C(=O)NCc2ccc(C)cc2)c(=O)c2cc(S(=O)(=O)N3CCCCCC3)ccc21	.	.	.	.	-3%	.
CCCCCOc1ccc(C(=O)OCC(=O)Nc2cc(C)on2)cc1	-11%	-3	0%	2%	18µM*	-33%
O=C1C=C(c2cccc(Cl)c2O)C[C@@H](c2ccc3c(c2)OCO3)C1	0%	-1	-1%	-15%	0%	11µM*
O=C1c2cccc(OCC(=O)N3N=C(c4cccs4)CC3c3ccc(F)cc3)c2CCN1Cc1cccnc1 (configuration not stated)	-12%	-10	1%	-6%	28µM*	10%
Cc1onc(-c2ccccc2)c1C(=O)Nc1nnc(-c2ccncc2)s1	.	-8	0%	5%	32µM*	22%
CCOC(=O)c1c(NC(=O)C(C)Sc2cn(CCNC(=O)c3ccccc3OC)c3ccccc23)sc2c1CCC2 (configuration not stated)	.	.	.	.	-5%	.
COc1ccc(OC)c(CNC(=O)c2ccc(Sc3ccc(C)cc3)c(N)c2)c1	.	.	.	.	5%	.
CCOc1ccc(S(=O)(=O)NCc2cccn2Cc2cccc(C)c2)cc1	.	.	.	.	-1%	.
COc1ccc(CNC(=O)Cn2ccc3cc(S(=O)(=O)N4CCCCC4)ccc32)c(OC)c1	.	.	.	.	-28%	.
COc1ccccc1NC(=O)c1cc2c(-c3ccccc3)nn(-c3ccccc3)c2s1	.	.	.	.	4%	.
O=C(Nc1ccc(C2CC2(Cl)Cl)cc1)c1ccccc1Br (configuration not stated)	4%	8	0%	?	-2%	14µM*
CCOc1ccccc1-n1nnnc1SCC(=O)NC(=O)Cc1ccccc1	-1%	10	0%	2%	25µM*	-2%
COc1ccc(Cn2nnnc2C(c2ccccn2)N2CCN(c3ccc(O)cc3)CC2)cc1 (configuration not stated)	.	-5	.	.	-9%	.
CC1CCC(C(C)C)C(OC(=O)Cn2c(-c3ccccc3)[n+](C)c3ccccc32)C1 (configuration not stated)	4.5µM*!	-28	-1%	-17%	-3%	0%
Cc1cc(=O)n(C(C)Cc2ccccc2)n1C(C)Cc1ccccc1 (configuration not stated)	3%	14	.	.	32µM*	.
O=c1[nH]nc(-c2n[nH]c(=O)o2)o1	2%	3	.	.	-5%	.
COc1cc2[nH]c(=O)n(CCC(=O)NCCCN3CCN(c4ccccc4F)CC3)c(=O)c2cc1OC	6%	15	0%	0%	.	-6%
Cc1cc(NC(=O)CSc2nc(C(C)(C)C)nc3ccccc23)no1	?	2	-1%	-3%	1%	-6%
